Records with an inconclusive call do not appear. Where a call stands in place of a potency, no number is given. Activity calls are given as the source filed them. Calls follow the shape of the dose curve; as a rule, active = well fitted curve in the direction sought with a large enough effect; inconclusive = small, poorly fitted or top-dose-only effect, or another doubt; inactive = no such curve, though single readings can be large; an effect the other way counts as inactive or inconclusive.
Tests used:
[1] = UWB1.289-WTBRCA1 Cancer Cell Toxicity qHTS against the NCATS CANVASS Library (AID 1347354); details: UWB1.289-WTBRCA1 viability, CellTiter-Glo luminescence, 72 h; series mostly up to 38.3 µM
In short: (§1)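 Cells at 1000/well were given compound 4 h after plating in an 11-point series. Viability was read by CellTiter-Glo luminescence after 72 h at 37 degrees C.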

[2] = HPAF-II 24hr Apoptosis Induction qHTS against the NCATS CANVASS Library (AID 1347356); details: HPAF-II caspase-3/7 Caspase-Glo luminescence; series mostly up to 46.1 µM
In short: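 HPAF-II cells (500/well) exposed to compounds in 11-point series for 24 h at 37 degrees C; caspase-3/7 activity read by Caspase-Glo luminescence after 15 min at room temperature. Doxorubicin titration as control.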

[3] = HEK293 18hr Apoptosis Induction qHTS against the NCATS CANVASS Library (AID 1347357); details: HEK293 caspase-3/7 Caspase-Glo luminescence; series mostly up to 46.1 µM
In short: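 Caspase-3/7 luminescence (DEVD substrate, Caspase-Glo) after 18 h compound exposure of HEK293 cells, 500 cells/well; 11-point series; doxorubicin titration as control.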

[4] = HPAF-II 12hr Apoptosis Induction qHTS against the NCATS CANVASS Library (AID 1347358); details: HPAF-II caspase-3/7 Caspase-Glo luminescence; series mostly up to 46.1 µM
In short: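 HPAF-II cells, 500/well in DMEM + 10% FBS, exposed 12 hours at 37 degrees C to compound (11-point). Caspase-Glo 3/7 added for 15 min at room temperature; luminescence reflects caspase-3/7 activity.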

[5] = HEK293 24hr Apoptosis Induction qHTS against the NCATS CANVASS Library (AID 1347359); details: HEK293 caspase-3/7 activation, Caspase-Glo luminescence; series mostly up to 46.1 µM
In short: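 Caspase-3/7 activation measured as luminescence from the DEVD-based Caspase-Glo reagent, 15 min at room temperature, following 24-hour compound treatment of HEK293 cells.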

[6] = HPAF-II 18hr Apoptosis Induction qHTS against the NCATS CANVASS Library (AID 1347360); details: HPAF-II caspase-3/7 luminescence; series mostly up to 46.1 µM
In short: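 Caspase-Glo 3/7 luminescence (DEVD substrate) after 15 min RT; HPAF-II, 500 cells/well, 18 h compound exposure at 37 degrees C, qHTS series; doxorubicin control 0.1nM - 4uM.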

[7] = HEK293 12hr Apoptosis Induction qHTS against the NCATS CANVASS Library (AID 1347361); details: HEK293 caspase-3/7 Caspase-Glo luminescence; series mostly up to 46.1 µM
In short: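 500 HEK293 cells/well; cpds pin-transferred, 11-pt conc series; 12 h, 37 degrees C/5% CO2; Caspase-Glo 3/7 added, 15 min RT dark; luminescence.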

[8] = target: Luciferin 4-monooxygenase (Photinus pyralis) (UniProt P08659); assay: Firefly luciferase counterscreen qHTS: Assay Interference Panel against the NCATS CANVASS Library (AID 1347363); details: purified firefly luciferase, luminescence inhibition, 5 min; series mostly up to 57.5 µM; also: potency is read from the fitted curve at half-maximal effect
Sequence of Luciferin 4-monooxygenase (Photinus pyralis) (P08659 whole entry, looked up): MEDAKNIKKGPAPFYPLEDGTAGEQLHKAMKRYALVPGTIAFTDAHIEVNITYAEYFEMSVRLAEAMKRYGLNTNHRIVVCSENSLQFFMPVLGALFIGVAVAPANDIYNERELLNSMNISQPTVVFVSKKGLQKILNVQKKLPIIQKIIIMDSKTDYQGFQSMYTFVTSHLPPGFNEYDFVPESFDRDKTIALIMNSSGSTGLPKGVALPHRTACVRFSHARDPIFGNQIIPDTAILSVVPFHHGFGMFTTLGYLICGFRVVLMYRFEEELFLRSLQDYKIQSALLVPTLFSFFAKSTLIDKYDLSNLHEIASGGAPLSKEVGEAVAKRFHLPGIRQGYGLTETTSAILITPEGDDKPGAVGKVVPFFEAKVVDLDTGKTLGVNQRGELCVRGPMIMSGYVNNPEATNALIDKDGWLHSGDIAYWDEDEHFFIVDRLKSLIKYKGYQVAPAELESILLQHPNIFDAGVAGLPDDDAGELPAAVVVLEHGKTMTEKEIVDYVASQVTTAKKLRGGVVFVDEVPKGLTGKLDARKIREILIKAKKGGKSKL
In short: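 Luminescence inhibition readout: compounds (11-point qHTS) sat 15 min at room temperature with substrate mix (0.013 mM luciferin and ATP), then firefly luciferase was added and signal read 5 min later.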

[9] = HEK-293 Cancer Cell Toxicity qHTS against the NCATS CANVASS Library (AID 1347355); details: HEK-293 viability, CellTiter-Glo luminescence, 72 h; series mostly up to 46.1 µM; also: nearly all actives have a fitted effect of over 65% in size
In short: as §1

[10] = test system: NAD(P)H diaphorase (Clostridium kluyveri); assay: Diaphorse counterscreen qHTS: Assay Interference Panel against the NCATS CANVASS Library (AID 1347362); details: Diaphorase enzyme, resazurin to resorufin fluorescence; series mostly up to 57.5 µM
In short: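 Counterscreen for coupling-enzyme interference: resorufin fluorescence from resazurin/NADH turnover, read after 5 min at room temperature. Compounds were tested over an 11-point series after 15 min dark preincubation with diaphorase in PBS-Tween.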

SMILES | outcome [1] | outcome [2] | outcome [3] | outcome [4] | outcome [5] | outcome [6] | outcome [7] | Potency [8] | outcome [9] | outcome [10]
CC(=O)O[C@H]1C[C@@]2(C)[C@@H](CC[C@H]3[C@@]4(C)C=CC(=O)[C@@H](C)[C@@H]4[C@H](OC(C)=O)C(=O)[C@@]32C)/C1=C(\CCC=C(C)C)C(=O)O | inactive | inactive | inactive | inactive | inactive | inactive | inactive | inactive | – | –
CC(C)c1ccc2c(c1)CCC1[C@](C)(C(=O)O)CCC[C@]21C (stereo partly specified) | inactive | inactive | inactive | inactive | inactive | inactive | inactive | inactive | inactive | inactive
O=C(/C=C/C=C/c1ccc2c(c1)OCO2)N1CCCCC1 | inactive | inactive | inactive | inactive | inactive | inactive | inactive | 6.8 µM (active) | – | inactive
C/C(=C\CC/C(C)=C/CC[C@]1(C)CCc2cc(O)cc(C)c2O1)CC/C=C(\C)C(=O)O | inactive | inactive | inactive | inactive | inactive | inactive | inactive | inactive | inactive | –
